Measurements published in PubChem BioAssay AID1063 (University of Pittsburgh Molecular Library Screening Center, 2008).
Screen size: about 200,000 compounds; about 18,000 (9%) were called active. No stated cut-off is given here; in the data, active means inhibition above about 50%; inactive means the rest. For the sample, actives were picked, then their nearest neighbours and some compounds at random.

experiment: antileishmanial activity against promastigotes – primary screen (AID 1063); details: Leishmania major promastigotes, resazurin fluorescence viability; at 10 µM; active compounds read high;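 further: promastigotes grown with compound for 44 hours at 28 °C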

Compound | inhibition
CCOC(=O)N1CCN(C(=O)c2ccccc2N(Cc2ccccc2)S(=O)(=O)c2ccc(OC)cc2)CC1 | 43.4% (inactive)
Cn1cc(S(=O)(=O)N2CCC(Cc3ccccc3)CC2)c(=O)n(C)c1=O | -5.82% (inactive)
Cc1nc(NC(=O)c2cccc(Cl)c2)sc1-c1csc(Nc2cccc(Cl)c2)n1 | 6.25% (inactive)
O=C(CSc1nc2ccccc2[nH]1)N/N=C/C=C\c1ccccc1[N+](=O)[O-] | 40.1% (inactive)
COc1cc(NC(=O)c2ccccc2NS(=O)(=O)c2ccc(Cl)s2)cc(OC)c1 | 74.3% (active)
CCOc1ccc(NC(=O)CN2CCN(CC(=O)Nc3ccc(OC)cc3)CC2)cc1 | 39.6% (inactive)
CC(C)c1csc(CN2CCC(CO)(Cc3ccccc3)CC2)n1 | 14.2% (inactive)
Cn1nc(C(F)(F)F)c2cc(C(=O)N3CCOCC3)sc21 | -2.24% (inactive)
O=C(CSc1ccc(/C=N/NC(=O)c2cccc(F)c2)o1)Nc1ccccc1 | -5.63% (inactive)
Cc1ccc(-n2ncc3c(=O)n(-c4ccc(C)c(C)c4)c(-c4ccco4)nc32)cc1 | 51.5% (active)
C=CCn1c(SCC(=O)CC(=O)OCC)nc2cc(C(=O)N3CCC(C(N)=O)CC3)ccc2c1=O | -4.29% (inactive)
CCC(CC)NC(=O)CSc1nnc(-c2c[nH]c3ccccc23)o1 | 6.71% (inactive)
COc1cccc2c(=O)n(CC(=O)N3CCCCCC3)ccc12 | -6.35% (inactive)
Cc1ccccc1C(=O)Nc1ccc(N2CCCCCC2)cc1 | 89.4% (active)
COc1ccc2c(c1OC)C(=O)OC2Nc1nc(-c2ccccc2)cs1 (stereo not given) | 99.8% (active)
N=C(N)SCc1cccc2ccccc12 | 5.8% (inactive)
CCOC(=O)/C(=N\Nc1ccccc1[N+](=O)[O-])c1csc(Nc2ccccc2)n1 | 15.4% (inactive)
CC(C)c1nc2sc3c(c2c(=O)n1N)CC(C)(C)OC3 | -0.56% (inactive)
CS(=O)(=O)N(Cc1ccccc1Cl)c1ccc(C(=O)NCc2cccnc2)cc1 | 1.77% (inactive)
O=C(Nc1ccc(N2CCN(C(=O)C3CC3)CC2)cc1)c1cccs1 | -2.42% (inactive)
CCC(CC)C(=O)N1CC(=O)Nc2ccc(Br)cc2C1c1ccccc1 (stereo not given) | 14.8% (inactive)
O=C(/C=C/c1ccccc1[N+](=O)[O-])OC1CCCCC1=O (stereo not given) | -5.55% (inactive)
Cc1cc(C(=O)N/N=C/c2ccccc2[N+](=O)[O-])c(C)o1 | -4.59% (inactive)
Cc1ccc(S(=O)(=O)/N=C(/Nc2ccc3[nH]c(=O)[nH]c3c2)c2ccccc2)cc1 | -4.98% (inactive)
Cc1cccc(NC(=O)Nc2ccc3c(c2)OCO3)n1 | -1.54% (inactive)

Compound | inhibition
COc1ccc2c(c1)C(c1cccs1)=NNC(c1cccnc1)=N2 | 23.7% (inactive)
COc1cccc(OC)c1C(=O)Nc1ccc(N2CCCCC2)cc1 | -1.53% (inactive)
CC1CC(C)CN(CC(=O)N2c3ccccc3CCc3ccccc32)C1 (stereo not given) | 18.5% (inactive)
CC1CCCN(S(=O)(=O)c2ccc(C(=O)Nc3nnc(-c4ccncc4)o3)cc2)C1 (stereo not given) | 12.2% (inactive)
COc1ccccc1N(CC(=O)N1CCCCC1)S(=O)(=O)c1ccccc1 | -2.25% (inactive)
CCOc1ccc(N2C(=O)CN(c3cccc4ccccc34)C2=S)cc1 | -2.38% (inactive)
Cc1ccc(S(=O)(=O)NCCC(c2ccccc2)c2ccccc2)cc1C(=O)O | -13.6% (inactive)
CCN(CC)CCNS(=O)(=O)c1ccc(/C=C/C(=O)O)cc1 | -2.33% (inactive)
O=C(c1nnc(-c2ccc(Cl)cc2)o1)C1CCCC1 | -8.13% (inactive)
O=C(NCCCN1CCOCC1)c1cc2c(s1)CCC2 | 79% (active)
CCCCn1nc(C(=O)OCC(=O)Nc2sccc2C(N)=O)c2ccccc2c1=O | -6.96% (inactive)
O=C(Cc1ccccc1)NCc1ccc(F)cc1 | -4.83% (inactive)
COc1cc([N+](=O)[O-])ccc1NC(=O)CN1CCCC1 | -4.3% (inactive)
COc1ccc(-c2nc3cc([N+](=O)[O-])ccc3o2)cc1OC | -4.49% (inactive)
O=C(COC(=O)c1ccc(F)cc1)Nc1nc2ccc([N+](=O)[O-])cc2s1 | -3.1% (inactive)
NS(=O)(=O)c1ccc(NC(=S)Nc2ccc(Br)c(Cl)c2)cc1 | 10.7% (inactive)
O=C(N/N=C/c1ccc(OCC2COCCO2)cc1)c1ccc(Br)cc1 (stereo not given) | 40.5% (inactive)
NC(=O)Cn1nc([N+](=O)[O-])nc1Oc1ccc(Br)cc1 | 33.2% (inactive)
CC(CC(=O)N1CCN(c2ccccc2)CC1)c1ccccc1 (stereo not given) | -5.82% (inactive)
O=C(Nc1cc(Cl)cc(Cl)c1)C(NCCCO)c1ccccc1 (stereo not given) | 10.6% (inactive)
Cc1cccc(-n2c(C)cc(/C=N\NC(=O)c3cccs3)c2C)c1 | 17.2% (inactive)
O=C1COc2ccc(C(=O)COC(=O)c3cccnc3Cl)cc2N1 | 11% (inactive)
N#C/C(=C\c1ccc(-c2cccc([N+](=O)[O-])c2)o1)C(=O)NCCN1CCOCC1 | 17.4% (inactive)
COc1cc(/C=C/C(=O)OCC(=O)N2CCOCC2)ccc1OCC#N | -11.6% (inactive)
CC(=O)c1ccc(S(=O)(=O)Nc2ccc(C(=O)NCC(c3ccccc3)N(C)C)cc2)cc1 (stereo not given) | 0.26% (inactive)

Compound | inhibition
COC(=O)C1=CN(Cc2ccc(OC)c(OC)c2)C=C(C(=O)OC)C1c1cccs1 | 100% (active)
COCCn1c(C)cc(C(=O)CSc2nc3ccccc3c(=O)n2C(C)COC)c1C (stereo not given) | 15.4% (inactive)
COc1ccc(/C=C2/SC(=O)N(CCCCCC(=O)Nc3ccccc3C(=O)O)C2=S)cc1 | -8.92% (inactive)
Cc1[nH]n(-c2ccc([N+](=O)[O-])cc2)c(=O)c1C=NCCN1CCN(C(=O)c2ccccc2F)CC1 | -1.62% (inactive)
COc1ccccc1CSc1ncc(-c2ccc([N+](=O)[O-])cc2)[nH]1 | 76.4% (active)
O=C(OCc1ccc([N+](=O)[O-])cc1)c1ccccn1 | -0.28% (inactive)
CC(=O)NC(Cc1ccc(F)c(F)c1)C(=O)NC1CCN(c2nnnn2-c2ccccc2)CC1 (stereo not given) | 9.51% (inactive)
CCOC(=O)COc1ccc([N+](=O)[O-])cc1 | 62.2% (active)
CC1CCCN(CC(O)COc2ccc3c(c2)OCO3)C1 (stereo not given) | 54.4% (active)
Cc1ccc(NC(=O)c2ccc(Oc3ncccn3)cc2)cc1 | 7.15% (inactive)
COc1ccccc1NC(=O)c1c(Br)cnn1C | -1.37% (inactive)
Cc1cnc(NC(=O)CSc2nnc(-c3ccccc3)n2Cc2ccccc2)s1 | 12.5% (inactive)
C/C(Cc1ccccc1)=N\NC(=O)CNC(=O)c1cccc(Br)c1 | 51.4% (active)
COc1ccc(C2=NN(C(=O)c3cccnc3)C(c3ccccc3)C2)cc1 (stereo not given) | 5.17% (inactive)
S=C(Cc1ccc(Cl)cc1)N1CCOCC1 | 1.84% (inactive)
CC(C)(C)NC(=O)NC(=O)CN1CCC(Cc2ccccc2)CC1 | -1.19% (inactive)
COCCNC(=O)NC(=O)COC(=O)C1(c2ccc(Cl)cc2)CC1 | -5.98% (inactive)
Cc1ccc(C(=O)/C=C/c2c(C)nn(-c3ccccc3)c2Cl)cc1 | 73.7% (active)
COc1ccc(C(=O)COC(=O)c2ccc3ccccc3n2)cc1 | -7.38% (inactive)
Cc1cc(N)n2nc(-c3ccc(C(C)(C)C)cc3)cc2n1 | 80.3% (active)
COc1cccc(CNC(=O)CCN2C(=S)NC(C)(C)CC2C)c1 (stereo not given) | -13.5% (inactive)
COc1ccc(NS(=O)(=O)c2cc(NC(=O)CC(=O)c3ccc([N+](=O)[O-])cc3)ccc2C)cc1 | 68.3% (active)
CN(C)c1ccc2c(=O)[nH][nH]c(=O)c2c1 | -5.2% (inactive)
CCOC(=O)C1CCN(C(=O)c2ccccc2N(C)S(=O)(=O)c2ccccc2)CC1 | 53.4% (active)
COCC1CCCN(Cc2nc(-c3ccc4c(c3)OCO4)no2)C1 (stereo not given) | 0.34% (inactive)

Compound | inhibition
CNC(=S)Nc1ccc([N+](=O)[O-])cc1 | 6.53% (inactive)
CC(C)CCNC(=O)Cn1c(=O)oc2cc(S(=O)(=O)N3CC(C)CC(C)C3)ccc21 (stereo not given) | -10.9% (inactive)
CC(OC(=O)c1ccc2ccccc2n1)C(=O)c1ccccc1 (stereo not given) | -9.05% (inactive)
O=C(Nc1ccc(CSc2ccccc2)cc1)c1ccc(CN2CCOCC2)cc1 | 95.2% (active)
COCCNC(=O)/C(C#N)=C/c1cccc(OCc2ccccc2)c1 | 47% (inactive)
COCCn1nnnc1C(c1cc2ccc(OC)cc2[nH]c1=O)N1CCc2ccccc2C1 (stereo not given) | 5.04% (inactive)
Cc1ccc(CN(Cc2cccnc2)C(=S)Nc2cccc(Cl)c2C)cc1 | 21.5% (inactive)
Cc1ccc(SCCC(=O)NCc2ccccn2)cc1 | 3.06% (inactive)
O=C1/C(=C\c2cccnc2)CN(Cc2ccccc2)C/C1=C\c1cccnc1 | 100% (active)
O=[N+]([O-])c1cccc(Nc2c3ccccc3nc3ccccc23)c1 | 69.1% (active)
COc1ccc(F)c(-c2nc(CN3CCC(c4ccccc4)CC3)c(C)o2)c1 | 48.2% (inactive)
Cc1cc(OCCN2CCCC2)ccc1C(C)C | 96.4% (active)
CNC(=O)NC(=O)CSc1nnc(-c2ccc(F)cc2)n1CC1CCCO1 (stereo not given) | -2.36% (inactive)
O=c1c2ccccc2c(-c2ccccc2)nn1-c1ccccn1 | -0.99% (inactive)
Cc1nc(-c2ccccc2)sc1C(=O)/C=C/N(C)C | -7.03% (inactive)
C/C(=C\C(=O)c1cccnc1)Nc1ccc(C)c(C)c1 | 20.1% (inactive)
CN(C)CCCn1c(SCCN2C(=O)c3ccccc3C2=O)nc2ccccc2c1=O | -2.2% (inactive)
Cc1cccc(N2CCN(C(c3ccc(N(C)C)cc3)c3nnnn3C(C)(C)C)CC2)c1C (stereo not given) | 11.3% (inactive)
O=C(CCN1C(=O)c2ccccc2C1=O)NCCCn1ccnc1 | -10.1% (inactive)
CC(CNc1ccc([N+](=O)[O-])c2cccnc12)Nc1c([N+](=O)[O-])cc(C(F)(F)F)cc1[N+](=O)[O-] (stereo not given) | 76.9% (active)
COC(C(=O)Nc1ccc(C(C)=O)cc1)c1ccccc1 (stereo not given) | -5.21% (inactive)
CC1Cc2ccccc2N1S(=O)(=O)c1c(N)n(C)c(=O)n(C)c1=O (stereo not given) | 99.8% (active)
O=C(Nc1ccc2oc(-c3ccc4ccccc4c3)nc2c1)c1cccs1 | -1.1% (inactive)
Cc1ccc(S(=O)(=O)NCCSc2ccccc2)cc1[N+](=O)[O-] | -8.64% (inactive)
CCOC(=O)CSc1nnc(-c2ccc([N+](=O)[O-])cc2)o1 | -7% (inactive)
